Results on ten molecules are retold here after PubChem BioAssay (Tox21).

A number with no mark means an inactive call. Records with an inconclusive call do not appear. Activity calls are given as the source filed them. Unless noted, calls come from the whole dose curve; as a rule, active = well fitted curve in the direction sought with a large enough effect in the repeat runs; inconclusive = weak or mixed curves; inactive = no such curve, though single readings can be large; an effect the other way counts as inactive or inconclusive.

The nature of test [1]: A CellTox Green Cytotoxicity Assay to monitor cytotoxicity in HepG2 cells - 0 hour (AID 1224882). Note: nearly all actives have a fitted effect of over 35% in size. In short, it runs like this: (§1)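 Continuous culture of HepG2 cells with a membrane-impermeant DNA dye; rising fluorescence marks dead cells. Compound exposure lasted up to 40 h at 37 C, with reads every 8 h from 0 h.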
Test [2] in a line: A CellTox Green Cytotoxicity Assay to monitor cytotoxicity in HEK293 cells - 8 hour (AID 1224884). Note: nearly all actives have a fitted effect of over 35% in size. In short, it runs like this:
(§2)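 Each value comes from one timepoint of a single continuous run in which HEK293 cells with CellTox Green were exposed to compound for up to 40 h at 37 C, dye fluorescence rising with cell death.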

The nature of test [3]: qHTS RealTime-Glo MT Cell Viability Assay in HEK293 cells - 24 hour (AID 1224886). Note: potency is the fitted concentration of half-maximal effect; nearly all actives have a fitted effect of over 50% in size. In short, it runs like this: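 Quantitative high-throughput screen of the Tox21 10K library in HEK293: cells and RealTime-Glo reagents plated together, compound added at 5 h, luminescence monitored through 40 h at 37 C.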
The nature of test [4]: qHTS RealTime-Glo MT Cell Viability Assay in HEK293 cells - 8 hour (AID 1224887). Note: nearly all actives have a fitted effect of over 50% in size. Note: potency is the fitted concentration of half-maximal effect. In short, it runs like this: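 qHTS format; HEK293 cells with NanoLuc/prosubstrate reagent, 37 C/5% CO2 for 5 h pre-dosing; compounds 23 nL in DMSO; luminescence at each time point reflects viable cells.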
For orientation: Quantitative high-throughput screening tests each substance at several concentrations.

A short description of test [5]: qHTS RealTime-Glo MT Cell Viability Assay in HepG2 cells - 0 hour (AID 1224889). Note: nearly all actives have a fitted effect of over 50% in size. In short, it runs like this:
(§3)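 Compound treatment began 5 h after plating HepG2 cells (600/well) with NanoLuc luciferase and prosubstrate. Plates stayed at 37 C for 40 h; luminescence was captured at six time points, 0 h through 40 h.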

Test [6] can be described thus: qHTS assay to identify small molecule antagonists of the androgen receptor (AR) signaling pathway using the MDA cell line in the presence of 0.5 nM R1881 - cell viability counter screen (AID 1259242). Note: nearly all actives have a fitted effect of over 45% in size. Summed up: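 Fluorescence from CellTiter-Fluor, which reports protease activity of live cells, was read 30 min after reagent addition to MDA-kb2 cells that had been incubated 16 hr with compound and 0.5 nM R1881.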

Test [7] is described as follows: qHTS assay to identify small molecule HDAC inhibitors (AID 1259364). Note: top concentration of the series differs between compounds; nearly all actives have a fitted effect of over 45% in size. Summed up: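 Endogenous HDAC class I/II activity was measured in wild-type HCT-116 cells by HDAC-Glo luminescence after 2 h compound treatment.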
The nature of test [8]: qHTS assay to identify small molecule HDAC inhibitors - cell viability counter screen (AID 1259365). Note: series mostly up to about 92 µM; nearly all actives have a fitted effect of over 50% in size. In short, it runs like this:
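Wild-type HCT-116 cells were seeded at 1,500 per well, incubated overnight at 37 C, then exposed to compounds in DMSO for 2hr. Viability was read by CellTiter-Glo luminescence after 30min at room temperature.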

Test [9] can be described thus: qHTS assay to identify small molecule antagonists of the sonic hedgehog signaling (Shh) pathway - cell viability counter screen (AID 1259367). Note: nearly all actives have a fitted effect of over 55% in size. Note: potency is the fitted concentration of half-maximal effect. Summed up:
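Seed 3T3 Gli1-Luc cells at 2,000 per well; incubate 4 hr; add compound in DMSO, then conditioned medium; incubate at 37C with 5% CO2; add CellTiter-Fluor after 23 hr; read fluorescence 1 hr later.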

Test [10] in a line: qHTS assay to identify small molecule agonists of the sonic hedgehog signaling (Shh) pathway (AID 1259368; calls by dose curve; note: series mostly up to about 92 µM; nearly all actives have a fitted effect of over 15% in size). Summed up:
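Luminescent signal was taken as a measure of Gli1-controlled luciferase expression in stably transfected NIH/3T3-derived cells that had been treated for 24 hr with compounds delivered in DMSO.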

A short description of test [11]: A CellTox Green Cytotoxicity Assay to monitor cytotoxicity in HEK293 cells - 32 hour (AID 1224881). Note: nearly all actives have a fitted effect of over 40% in size. Summed up: as §2
Test [12] in a line: qHTS RealTime-Glo MT Cell Viability Assay in HepG2 cells - 16 hour (AID 1224885). Note: nearly all actives have a fitted effect of over 50% in size. Summed up:
as §3

The nature of test [13]: A CellTox Green Cytotoxicity Assay to monitor cytotoxicity in HepG2 cells - 8 hour (AID 1224890). Note: nearly all actives have a fitted effect of over 45% in size. In short, it runs like this: as §1
Test [14] can be described thus: qHTS assay to identify small molecule antagonists of the estrogen receptor alpha (ER-alpha) signaling pathway using the BG1 cell line in the presence of 0.1 nM 17-beta-estradiol - cell viability counter screen (AID 1259241). Note: nearly all actives have a fitted effect of over 40% in size. In short, it runs like this:
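VM7Luc4E2 cells (endogenous ER-alpha, 4×ERE-luciferase), hormone-starved 5 days in charcoal-stripped FBS, were treated with compounds plus 0.1 nM 17beta-estradiol for 22 hr at 37C; viability read in same wells as CellTiter-Fluor live-cell protease fluorescence.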

A short description of test [15]: qHTS assay to identify small molecule phospholipidosis (PLD) inducers (AID 1259344; active = well fitted curve in the direction sought with a large enough effect; an effect the other way counts as inactive or inconclusive). In short, it runs like this:
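Quantitative HTS in HepG2: compound plus LipidTOX Red dye for 24 h, paraformaldehyde fixation with Hoechst 33342, widefield high-content imaging; amiodarone as positive and DMSO as negative control.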

A short description of test [16]: A CellTox Green Cytotoxicity Assay to monitor cytotoxicity in HepG2 cells - 32 hour (AID 1224883). Note: nearly all actives have a fitted effect of over 50% in size. Note: potency is the fitted concentration of half-maximal effect. In short, it runs like this:
as §1

Test [17] in a line: A CellTox Green Cytotoxicity Assay to monitor cytotoxicity in HEK293 cells - 16 hour (AID 1224888). Note: nearly all actives have a fitted effect of over 35% in size. Summed up: as §2
Test [18] concerns the target Androgen receptor (Homo sapiens) (UniProt P10275). Briefly: qHTS assay to identify small molecule antagonists of the androgen receptor (AR) signaling pathway using the MDA cell line in the presence of 0.5 nM R1881 (AID 1259243). Note: nearly all actives have a fitted effect of over 50% in size. Note: potency is the fitted concentration of half-maximal effect. In short, it runs like this:
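Inhibition of R1881 (0.5 nM final) induced reporter signal was measured in human MDA-kb2 cells; note the MMTV promoter also responds to GR. Exposure lasted 16 hr at 37C.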

Test [19] deals with Estrogen receptor (Homo sapiens) (UniProt P03372). The test can be described thus: qHTS assay to identify small molecule antagonists of the estrogen receptor alpha (ER-alpha) signaling pathway using the BG1 cell line in the presence of 0.1 nM 17-beta-estradiol (AID 1259244). Note: nearly all actives have a fitted effect of over 50% in size. Note: potency is the fitted concentration of half-maximal effect. In short, it runs like this: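 Quantitative high-throughput screen in VM7Luc4E2 cells: compound plus 0.1 nM E2 (final), 22 h, 37C, 5% CO2; ONE-Glo added, 30 min room temperature, luminescence measured.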

The nature of test [20]: qHTS assay to identify small molecule agonists of the sonic hedgehog signaling (Shh) pathway - cell viability counter screen (AID 1259366). Note: nearly all actives have a fitted effect of over 50% in size. Note: potency is the fitted concentration of half-maximal effect. Summed up:
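NIH/3T3-derived 3T3 Gli1-Luc cells (stable Gli1-responsive firefly luciferase reporter) were seeded, rested 4 hr at 37 C/5% CO2, then exposed to compounds in DMSO for 24 hr; viability was read by CellTiter-Fluor fluorescence in the same wells.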

Sequence of Androgen receptor (Homo sapiens) (P10275 whole entry, looked up): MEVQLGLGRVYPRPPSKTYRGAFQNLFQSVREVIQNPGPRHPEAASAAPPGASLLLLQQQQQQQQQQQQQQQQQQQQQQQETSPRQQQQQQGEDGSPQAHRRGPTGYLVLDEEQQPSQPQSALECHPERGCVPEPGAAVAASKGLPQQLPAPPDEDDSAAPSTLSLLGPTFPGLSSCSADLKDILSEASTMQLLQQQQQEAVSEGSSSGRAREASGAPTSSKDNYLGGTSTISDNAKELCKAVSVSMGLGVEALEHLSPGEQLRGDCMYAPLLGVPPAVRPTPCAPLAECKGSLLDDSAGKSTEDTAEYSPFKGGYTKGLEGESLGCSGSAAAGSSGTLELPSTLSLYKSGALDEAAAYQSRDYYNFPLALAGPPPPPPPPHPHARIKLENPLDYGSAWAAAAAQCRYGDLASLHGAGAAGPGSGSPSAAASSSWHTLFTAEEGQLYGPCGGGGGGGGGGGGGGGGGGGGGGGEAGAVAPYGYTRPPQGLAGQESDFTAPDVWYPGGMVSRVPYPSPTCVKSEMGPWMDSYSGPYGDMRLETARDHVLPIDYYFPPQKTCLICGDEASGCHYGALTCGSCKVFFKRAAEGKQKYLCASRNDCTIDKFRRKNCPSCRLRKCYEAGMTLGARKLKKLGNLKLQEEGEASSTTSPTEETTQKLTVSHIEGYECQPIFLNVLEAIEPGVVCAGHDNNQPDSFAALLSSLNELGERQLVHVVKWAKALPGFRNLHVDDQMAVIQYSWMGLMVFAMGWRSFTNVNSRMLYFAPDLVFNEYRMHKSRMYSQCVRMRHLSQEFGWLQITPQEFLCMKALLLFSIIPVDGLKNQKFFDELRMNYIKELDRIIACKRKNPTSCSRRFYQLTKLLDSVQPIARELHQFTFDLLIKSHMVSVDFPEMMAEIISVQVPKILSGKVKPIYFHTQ
Sequence of Estrogen receptor (Homo sapiens) (P03372 whole entry, looked up): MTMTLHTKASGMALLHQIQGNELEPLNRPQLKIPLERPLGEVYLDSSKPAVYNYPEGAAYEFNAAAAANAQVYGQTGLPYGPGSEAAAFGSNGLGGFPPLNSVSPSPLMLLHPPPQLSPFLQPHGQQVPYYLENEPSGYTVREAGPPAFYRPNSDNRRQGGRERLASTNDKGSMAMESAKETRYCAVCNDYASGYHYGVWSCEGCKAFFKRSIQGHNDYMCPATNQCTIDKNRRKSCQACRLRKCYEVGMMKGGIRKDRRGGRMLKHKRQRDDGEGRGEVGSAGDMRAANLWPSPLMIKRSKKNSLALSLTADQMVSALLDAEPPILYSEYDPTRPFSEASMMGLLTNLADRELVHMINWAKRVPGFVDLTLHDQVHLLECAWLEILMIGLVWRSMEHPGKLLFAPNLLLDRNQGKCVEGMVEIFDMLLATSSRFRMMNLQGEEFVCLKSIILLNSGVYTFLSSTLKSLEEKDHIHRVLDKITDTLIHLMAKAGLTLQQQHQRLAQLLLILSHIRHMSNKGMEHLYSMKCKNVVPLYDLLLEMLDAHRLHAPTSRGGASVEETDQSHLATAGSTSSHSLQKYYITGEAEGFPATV

For the molecule `CN1C[C@H](C(=O)N[C@]2(C)O[C@@]3(O)[C@@H]4CCCN4C(=O)[C@H](Cc4ccccc4)N3C2=O)C[C@@H]2c3cccc4[nH]cc(c34)C[C@H]21`, the Potency result in test [1], in [2], in test [5], in [6], in test [7] and in test [8] was “inactive” each time. Also, the Potency result in test [9] and in test [10] was “inactive” each time. Moreover, the Potency in [3] is 21.3 µM (active); in test [4], 23.9 µM (active).

For `COc1cc(N)c(Cl)cc1C(=O)NC1CCN(CCCOc2ccc(F)cc2)CC1OC` (centres undefined), the Potency entry in [11], in [1], in [12], in [5], in test [13] and in test [14] was “inactive” throughout. The Potency result in [15], in test [7], in test [8], in test [9] and in [10] was “inactive” in each case. The Potency in test [3] and in test [4] was 3.01 µM (active) each time.

With `Cc1cc(O)c(C)c(C)c1O`, the Potency entry in test [1], in test [16], in test [2], in [12], in [17] and in test [5] was “inactive” in each case. The Potency result in [13], in test [14], in [6], in [18], in test [19] and in [7] was “inactive” each time. Also, the Potency result in test [8], in test [20], in test [9] and in test [10] was “inactive” throughout.

In the case of `CC1=Nc2ccc3ccccc3c2C1(C)C`, the Potency result in test [11], in [1], in test [12], in [17], in [5] and in [13] was “inactive” in each case. Further, the Potency result in test [14], in [6], in [7], in test [8] and in test [10] was “inactive” in each case. The Potency in test [18] was 19.3 µM (active).

For the molecule `CN(C(=O)CN(CCO)CC(=O)N(C)C(C)(C)Cc1ccccc1)C(C)(C)Cc1ccccc1`, the Potency result in [1], in test [14], in [6], in [15], in test [7] and in test [8] was “inactive” throughout. The Potency entry in test [10] was “inactive”. In addition, the Potency in test [16] was 23.9 µM (active); in [3], 19 µM (active).

Consider `O=C=Nc1cccc(C(F)(F)F)c1`, for which the Potency result in test [1], in test [16], in test [2], in [12], in [4] and in test [5] was “inactive” throughout. Moreover, the Potency result in [13], in test [14], in test [6], in test [18], in test [19] and in [7] was “inactive” throughout. The Potency result in test [8], in test [20], in test [9] and in test [10] was “inactive” each time.

In the case of `CCCC(C(=O)OCCN(CC)CC)(c1ccccc1)c1ccccc1`, the Potency entry in [1], in [2], in [17], in test [5], in test [13] and in test [14] was “inactive” each time. Also, the Potency result in [19], in test [7], in test [8], in [9] and in test [10] was “inactive” throughout. Also, in test [3], the Potency is 21.3 µM (active).

In the case of `c1csc(SSc2cccs2)c1`, the Potency entry in test [1], in test [2], in test [17], in test [5], in test [13] and in [14] was “inactive” throughout. Moreover, the Potency entry in test [7], in test [8] and in [10] was “inactive” each time. Besides, the Potency in [20] and in test [9] was 43.3 µM (active) throughout.

With `Cc1cc2c(OCC(CNC(C)(C)C)OC(=O)c3ccccc3)cccc2[nH]1` (centres undefined), the Potency entry in test [1], in test [12], in [4], in test [5], in test [13] and in test [14] was “inactive” throughout. Further, the Potency entry in [19], in test [15], in [7], in test [8], in test [20] and in test [9] was “inactive” each time. In [10], the Potency result was “inactive”.

As for `CC1(CN2CCC(n3c(=O)[nH]c4ccccc43)CC2)OCc2ccccc2-n2cccc21` (centres undefined), the Potency entry in test [1], in test [2], in [5], in test [13], in [6] and in test [7] was “inactive” in each case. Also, the Potency result in test [8], in test [20], in [9] and in [10] was “inactive” throughout. Moreover, the Potency in test [3] is 19 µM (active); in test [19], 29.8 µM (active).
